Assay results: PubChem BioAssay (EPA / NIEHS)
Several values for one entry are separate records, joined by “and”; a condition that tells them apart may be missing. Equal values may be shown once. Results filed as inconclusive are left out. Some compounds were tested as several samples or in several runs, with calls that do not always agree. Activity calls are given as the source filed them. Rule for the calls, unless noted: active = hit-call score of the fitted dose curve at least 0.9, where 1 is the maximum; inactive = score below 0.9.

What was measured:
[1] = BSK_BT_PBMCCytotoxicity: PBMC Cytotoxicity Assessment in the BioMAP Diversity Plus: BT Assay (AID 2284225); settings: primary human B cells with PBMC;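 note: PBMC viability measured by Alamar Blue dye reduction fluorescence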
In short: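 75,000 cells/well; cpd 1 h → SEB + TSST-1 (20 ng/mL final each) → 90 h → Alamar Blue 6 h → fluor. 546/580 nm. DMSO = neg. control/baseline.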

[2] = read-out: Secreted IgG (sIgG), gene 3500; assay: BSK_BT_sIgG: BioMAP Diversity Plus: BT Assay for Secreted IgG (sIgG) Biomarker Activity (AID 2284226); settings: primary human B cells with PBMC
In short: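 Secreted IgG from a human primary B cell–PBMC co-culture was measured by ELISA 24 hours after dosing, with DMSO defining baseline activity.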

[3] = BSK_BT_Bcell_Proliferation: Viability Assessment in the BioMAP Diversity Plus: BT Assay for B cell Proliferation (AID 2284227); settings: primary human B cells with PBMC
In short: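 SRB-based protein staining (0.1% SRB after 10% TCA fixation, 560 nm) quantifies proliferation in human B cells co-cultured with PBMC, 72 h post-dosing, with signal gain scored relative to DMSO negative control.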

[4] = read-out: Interleukin 6 (IL6), IL6 (gene 3569); assay: BSK_BT_xIL6: BioMAP Diversity Plus: BT Assay for Interleukin 6 (IL6) Biomarker Activity (AID 2284228); settings: primary human B cells with PBMC
In short: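 Secreted IL-6 in the primary human B cell plus PBMC system, measured by Luminex at 24 h post-chemical, DMSO as baseline. Alamar Blue viability: 75,000 cells/well, chemical 1 h before SEB/TSST-1 (20 ng/mL each), 90 h, then 6 h dye.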

[5] = read-out: Interleukin 17A (IL17A), IL17A (gene 3605); assay: BSK_BT_xIL17A: BioMAP Diversity Plus: BT Assay for Interleukin 17A (IL17A) Biomarker Activity (AID 2284229); settings: primary human B cells with PBMC
In short: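 Luminex xMAP quantification of secreted IL-17A after 24 h chemical exposure of a primary human B cell/PBMC co-culture. Signal increases fitted relative to DMSO negative control.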

[6] = read-out: Tumor necrosis factor (Homo sapiens) (UniProt P01375); assay: BSK_BT_xTNFa: BioMAP Diversity Plus: BT Assay for Tumor necrosis factor alpha (TNF-alpha) Biomarker Activity (AID 2284230); settings: primary human B cells with PBMC
In short: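 Compounds were added to a B cell plus PBMC co-culture, and after 24 h secreted TNF-alpha was quantified with Luminex xMAP technology, with responses fitted upward from the DMSO control.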

[7] = read-out: Vascular cell adhesion molecule 1 (VCAM1), VCAM1 (gene 7412); assay: BSK_MyoF_VCAM1: BioMAP Diversity Plus: MyoF Assay for Vascular cell adhesion molecule 1 (VCAM1) Biomarker Activity (AID 2284231); settings: primary human lung fibroblasts
In short: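 ELISA readout of VCAM-1 on human lung fibroblast cultures 24 hours after dosing, analyzed for signal gain relative to DMSO. Overt cytotoxicity was checked by sulforhodamine B total-protein staining in parallel cultures.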

[8] = read-out: Collagen I, COL1A1 (gene 1277); assay: BSK_MyoF_CollagenI: BioMAP Diversity Plus: MyoF Assay for Collagen I Biomarker Activity (AID 2284238); settings: primary human lung fibroblasts
In short: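 Collagen I levels measured by ELISA on human lung fibroblast cultures 24 h post-dosing, with curve fitting in the positive direction relative to DMSO; SRB staining of parallel wells marked cytotoxicity.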

[9] = read-out: Collagen III, COL3A1 (gene 1281); assay: BSK_MyoF_CollagenIII: BioMAP Diversity Plus: MyoF Assay for Collagen III Biomarker Activity (AID 2284239); settings: primary human lung fibroblasts
In short: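 Collagen III biomarker quantified by ELISA in human lung fibroblast cultures 24 h after dosing. Activity fitted in the positive direction against DMSO as baseline.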

[10] = read-out: Interleukin 17F (IL17F), IL17F (gene 112744); assay: BSK_BT_xIL17F: BioMAP Diversity Plus: BT Assay for Interleukin 17F (IL17F) Biomarker Activity (AID 2284243); settings: primary human B cells with PBMC
In short: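 Human B cells co-cultured with PBMC; secreted IL-17F quantified by LumineX xMAP 24 hours after chemical dosing. Activity fitted in the positive direction against DMSO negative control as baseline.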

[11] = read-out: Actin alpha 1 (ACTA1), ACTA1 (gene 58); assay: BSK_MyoF_ACTA1: BioMAP Diversity Plus: MyoF Assay for Actin alpha 1 (ACTA1) Biomarker Activity (AID 2284244); settings: primary human lung fibroblasts
In short: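 Measured by ELISA: alpha-smooth muscle actin in human primary lung fibroblasts 24 h after dosing, with DMSO as baseline and upward signal change as the fitted direction.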

[12] = read-out: Interleukin 2 (IL2), IL2 (gene 3558); assay: BSK_BT_xIL2: BioMAP Diversity Plus: BT Assay for Interleukin 2 (IL2) Biomarker Activity (AID 2284245); settings: primary human B cells with PBMC
In short: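 Secreted interleukin-2 from human B cell/PBMC co-cultures, measured 24 h post-dosing by Luminex multiplex immunoassay. Upward-direction curve fitting against DMSO baseline.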

[13] = UKN2_HCS_IMR90_cell_viability: Viability Assessment in the University of Konstanz (UKN) Leist Lab Neural Crest Cell Migration Assay in human induced IMR90 Pluripotent Stem Cells (UKN2) (AID 2284233);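 note: viability of neural crest cells differentiated from IMR90 iPSC measured by calcein-AM fluorescence imaging; cells exposed to compound for 24 h after a 24 h migration phase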
In short: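 iPSC-derived (IMR90) neural crest cells seeded around silicone stoppers on PLO/laminin/fibronectin; after 24 h migration in N2-S with EGF/FGF, chemical added for 24 h. Calcein-AM/Hoechst stained 30 min, high-content imaged; bidirectional fit versus DMSO.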

[14] = CCTE_Mundy_HCI_Cortical_NOG_NeuronCount: CCTE's Neurite Outgrowth Assay in rat cortical cells for Neuron Count, Mundy Lab (AID 2284236; active = hit-call score of the fitted dose curve at least 0.9, where 1 is the maximum;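 note: neurons counted by imaging betaIII-tubulin and Hoechst stained cortical cells; cells exposed to compound for about 48 hours before fixation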)
In short: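 Read-out: neuron number by high-content imaging of betaIII-tubulin (Alexa Fluor-488) and Hoechst-labelled rat primary cortical cells.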

[15] = CCTE_Mundy_HCI_Cortical_NOG_BPCount: CCTE's Neurite Outgrowth Assay in rat cortical cells for Branch Point Count, Mundy Lab (AID 2284237);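 for AC50: branch points counted about two days after chemical exposure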
In short: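 Measured 50.33 h after dosing, this morphology endpoint uses rat primary cortical cultures labelled for betaIII-tubulin. Branch points are quantified by high-content imaging, with DMSO as negative control and baseline.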

[16] = CCTE_Mundy_HCI_hNP1_Casp3_7: CCTE's Caspase-Glo 3/7 Assay in human neuroprogenitor cells for Apoptosis, Mundy Lab (AID 2284240)
In short: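 Neuroepithelial-lineage stem cells from WA09 embryonic cells were treated with chemicals after 40–44 h of culture. Twenty-four hours later, caspase-3/7 activation was detected luminescently after a 30 min room-temperature reagent step, with DMSO as baseline.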

[17] = CCTE_Mundy_HCI_Cortical_Synap_Neur_Matur_NeuronCount: CCTE's Synaptogenesis and Neurite Maturation Assay in rat cortical cells for Neuron Count, Mundy Lab (AID 2284242; active = hit-call score of the fitted dose curve at least 0.9, where 1 is the maximum;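 for AC50: neuron number from Hoechst nuclei and MAP2 staining by high-content imaging; hits reduce neuron count versus DMSO baseline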)
In short: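 Imaging-based neuron count in rat cortical cultures after chemical exposure from DIV 7 to DIV 12, with AraC added at DIV 5. Activity is fitted relative to DMSO.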

[18] = TAMU_HCS_1.5hr_SingleDonor1434_Cytotoxicity: Cytotoxicity Assessment using High-content Screening (HCS) Fluorescent Imaging for the Texas A&M University (TAMU) 1.5-hr Human Induced Pluripotent Stem Cell (iPSC)-derived Cardiotoxicity Assay (AID 2284234; active = hit-call score of the fitted dose curve at least 0.9, where 1 is the maximum)
In short: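 Human iPSC-derived cardiomyocytes dosed at 0.2, 1, 10, 100 uM final (0.5% DMSO) for 90 min at 37 C. Hoechst 33342-stained nuclei counted by 10x high-content imaging; POD is EC10, a 10% drop in total cell count versus DMSO.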

[19] = TAMU_PeakParms_SingleDonor1434_QT: Texas A&M University (TAMU) 1.5-hr Human Induced Pluripotent Stem Cell (iPSC)-derived Cardiomyocytes Calcium (Ca+2) Flux Assay for Cardiotoxicity: QT (decay-rise ratio) (AID 2284235; active = hit-call score of the fitted dose curve at least 0.9, where 1 is the maximum)
In short: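 iPSC-derived cardiomyocytes (single donor 1434) dosed at 0.2, 1, 10, 100 uM final in 0.5% DMSO, 90 min at 37C. Ca2+ flux fluorescence decay/rise ratio; EC05 (5% increase versus DMSO) as POD, excluding beat-arrest and severe-notch data.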

Measured: AC50

Sequence of Tumor necrosis factor (Homo sapiens) (P01375 whole entry, looked up): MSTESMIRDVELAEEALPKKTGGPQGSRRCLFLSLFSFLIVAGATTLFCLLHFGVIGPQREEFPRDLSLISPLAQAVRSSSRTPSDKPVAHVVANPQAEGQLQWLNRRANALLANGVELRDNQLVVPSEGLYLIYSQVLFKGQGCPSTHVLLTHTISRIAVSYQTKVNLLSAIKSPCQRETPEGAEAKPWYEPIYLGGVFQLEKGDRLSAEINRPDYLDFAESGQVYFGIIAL

CCNS(=O)(=O)C(F)(F)C(F)(F)C(F)(F)C(F)(F)C(F)(F)C(F)(F)C(F)(F)C(F)(F)F
inactive: [1] | [3] | [4] | [5] | [6] | [12]
active: [2] 22.5 µM and 30 µM | [5] 19.1 µM | [7] 30 µM and 40.3 µM | [8] 50.6 µM and 44.6 µM | [9] 44.1 µM and 45 µM | [10] 21.4 µM and 37.4 µM | [11] 21.5 µM and 30 µM

COP(=S)(OC)SCN1C(=O)c2ccccc2C1=O
inactive: [13] | [14] | [15] | [16] | [17]

COC(=O)Nc1nc2ccccc2[nH]1
inactive: [13] | [14] | [17]
active: [15] 3.98 µM | [16] 6.5 µM

c1ccc(N=Nc2ccccc2)cc1
inactive: [18]

O=P(OCCCl)(OCCCl)OCCCl
inactive: [18]

CNC(=O)Oc1cccc2c1OC(C)(C)C2
inactive: [13] | [14] | [15] | [16] | [17]

ClC1=C(Cl)C2(Cl)C3C(Cl)C=CC3C1(Cl)C2(Cl)Cl (stereo not drawn)
inactive: [19]
active: [18] 50 µM | [14] 26.5 µM | [15] 12.2 µM | [16] 90.2 µM | [17] 11.5 µM

ClC1=C(Cl)[C@]2(Cl)[C@H]3[C@H]([C@@H]4C=C[C@H]3C4)[C@@]1(Cl)C2(Cl)Cl
active: [18] 83 µM
inactive: [19]

C1=Cc2cccc3cccc1c23
inactive: [18] | [19]

CN(C)[C@@H]1C(=O)C(C(N)=O)=C(O)[C@@]2(O)C(=O)C3=C(O)c4c(O)cccc4[C@@](C)(O)[C@H]3C[C@@H]12
inactive: [14] | [15] | [16]
